# Experimental data reported in the supplement of paper PMC10646978.
# ± gives the standard deviation.
# Assays:
# Details in all cases: modulator concentration 10 µM
# [1] = test system: RAW-Dual (murine macrophage reporter line); assay: NF-kB reporter (SEAP) activity fold change vs agonist alone; higher = enhanced NF-kB activity
# How it was run: (§1)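 RAW-Dual murine macrophage reporter cells were plated at 50 000 per well in 384-well plates, pin-transferred compound to 10 μM final, and pre-incubated for 1 hour at 37 °C before a PRR agonist was added and the cells incubated overnight. NF-κB activity was read from supernatant SEAP with QUANTI-Blue at 620 nm absorbance, and IRF activity from Lucia luciferase with QUANTI-Luc by luminescence. Each signal was expressed as fold change by dividing by the mean agonist-only control on the same plate. Two replicate plates were averaged, with errors obtained by propagation.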
# [2] = test system: RAW-Dual (murine macrophage reporter line); assay: IRF reporter (Lucia luciferase) activity fold change vs agonist alone; higher = enhanced IRF activity
# How it was run: as §1
# [3] = test system: RAW-Dual (murine macrophage reporter line); assay: viability score (confluency relative to resting cells, overnight) (fraction); higher = more viable, active = viable (0.7 or more)
# How it was run: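 RAW-Dual macrophages in 384-well plates were exposed overnight to compound at 10 μM final. Confluency was imaged with IncuCyte, and two confluency masks were generated with IncuCyte software over all imaged wells. The viability score is confluency expressed relative to resting cells. Compounds were called viable if both masks exceeded 70% of resting cells.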
# [4] = agonist: CpG ODN 1826 0.5 ug/mL
Compound,"NF-kB reporter [1, 4]",NF-kB reporter ([1]; agonist: LPS 0.1 ug/mL),NF-kB reporter ([1]; agonist: MPLA […]),IRF reporter ([2]; agonist: 3'3'-cGAMP 10 ug/mL),IRF reporter ([2]; agonist: LPS 0.1 ug/mL),IRF reporter ([2]; agonist: MPLA […]),viability score [3]
CN1CC[C@H](c2c(O)cc(O)c3c(=O)cc(-c4ccccc4Cl)oc23)[C@H](O)C1,0.118 ± 0.009,0.0512 ± 0.004,0.104 ± 0.01,0.0122 ± 0.0028,0.0166 ± 0.001,0.0196 ± 0.0027,0.0463 (inactive)
CC(C)(C)c1ccc(C(=O)Nc2nc3ccc([N+](=O)[O-])cc3s2)cc1,1.06 ± 0.085,1.05 ± 0.072,1 ± 0.035,1.04 ± 0.23,0.986 ± 0.074,1.1 ± 0.11,1 (active)
Cl.O[C@@H](CNC[C@H](O)[C@H]1CCc2cc(F)ccc2O1)[C@@H]1CCc2cc(F)ccc2O1,0.947 ± 0.09,0.759 ± 0.049,0.982 ± 0.028,0.68 ± 0.087,0.642 ± 0.021,1.13 ± 0.21,0.13 (inactive)
Cc1ccc(NC(=O)c2ccc(CN3CCN(C)CC3)cc2)cc1Nc1nc(-c2cccnc2)cs1,0.228 ± 0.018,1.18 ± 0.067,1.74 ± 0.17,0.414 ± 0.051,0.703 ± 0.051,0.691 ± 0.058,0.981 (active)
Cl.Cl.O=C(O)COCCN1CCN([C@H](c2ccccc2)c2ccc(Cl)cc2)CC1,1.07 ± 0.082,1.06 ± 0.052,1.01 ± 0.047,0.94 ± 0.057,0.905 ± 0.035,0.97 ± 0.13,1 (active)
Cl.NC12CC3CC(CC(C3)C1)C2,1.44 ± 0.2,1.21 ± 0.38,1.04 ± 0.062,0.909 ± 0.033,1.44 ± 0.24,1.12 ± 0.096,0.983 (active)
CCN(CC)c1ccc2cc(-c3nnc(NCc4ccc(F)cc4)s3)c(=O)oc2c1,1.08 ± 0.085,0.955 ± 0.059,0.906 ± 0.055,0.941 ± 0.035,1.08 ± 0.13,0.981 ± 0.085,1.01 (active)
COc1ccc(C=Nc2ccc(OC(C)=O)cc2)cc1,0.738 ± 0.16,1.11 ± 0.16,1.03 ± 0.11,0.588 ± 0.029,1.34 ± 0.13,1.23 ± 0.15,1 (active)
CCN(CC)c1ccc(NC(=O)C(C)(C)C)cc1,0.969 ± 0.075,1.02 ± 0.075,0.98 ± 0.12,0.901 ± 0.074,1.22 ± 0.17,1.36 ± 0.25,1.04 (active)
CCN1C(=O)C(=Cc2c[nH]c3ccccc23)SC1=S,0.67 ± 0.075,0.994 ± 0.081,0.868 ± 0.033,0.813 ± 0.16,1.02 ± 0.084,1.36 ± 0.18,0.804 (active)
N#CCCC1(CCC#N)S(=O)(=O)CC(c2ccc(Cl)cc2)CS1(=O)=O,0.67 ± 0.04,0.909 ± 0.056,0.623 ± 0.05,0.915 ± 0.031,1.26 ± 0.087,1.04 ± 0.091,0.97 (active)
COC(=O)c1ccc(CN2CCc3ccccc3C2)cc1,0.82 ± 0.089,1.17 ± 0.08,1.3 ± 0.059,0.832 ± 0.052,0.974 ± 0.1,1.5 ± 0.36,0.938 (active)
Nc1nc(N)c2nc(-c3ccccc3)c(N)nc2n1,0.861 ± 0.15,1.03 ± 0.17,0.891 ± 0.056,0.56 ± 0.017,1.17 ± 0.27,1.18 ± 0.18,0.92 (active)
Cc1cccc2sc(NNC(=O)c3ccc(S(=O)(=O)N4CCc5ccccc5C4)cc3)nc12,0.923 ± 0.093,0.973 ± 0.063,0.93 ± 0.079,0.929 ± 0.067,1.2 ± 0.2,0.93 ± 0.11,0.995 (active)
O=C(NN=Cc1ccccc1C(F)(F)F)c1ccc(=O)[nH]n1,0.764 ± 0.062,0.877 ± 0.052,1.08 ± 0.098,0.964 ± 0.052,1.23 ± 0.08,1.28 ± 0.12,0.999 (active)
COc1ccc(-c2nc(CNC(=O)C3CCN(c4cc(C5CC5)ncn4)CC3)cs2)cc1,0.957 ± 0.066,1.4 ± 0.11,1.16 ± 0.05,1.05 ± 0.062,1.24 ± 0.14,1.29 ± 0.25,1 (active)
Cc1oncc1C(=O)Nc1ccc(C(F)(F)F)cc1,2.06 ± 0.4,1.1 ± 0.16,1.09 ± 0.071,1.31 ± 0.045,1.12 ± 0.29,2.03 ± 0.2,0.357 (inactive)
CC(=O)Oc1cc2c(s1)CCN(C(C(=O)C1CC1)c1ccccc1F)C2 (centres undefined),0.988 ± 0.15,1.2 ± 0.36,0.844 ± 0.05,0.919 ± 0.035,1.28 ± 0.31,1.1 ± 0.18,0.985 (active)
COc1ccc(OC)c(S(=O)(=O)N2CCC(Oc3nc4c(C)cccc4s3)CC2)c1,0.687 ± 0.039,0.889 ± 0.092,1.02 ± 0.072,0.741 ± 0.042,1.15 ± 0.26,1.41 ± 0.57,0.908 (active)
COc1cc(C=NNC(=O)CSc2ccccn2)cc(Cl)c1O,1.16 ± 0.073,1.02 ± 0.15,0.953 ± 0.026,1.04 ± 0.042,0.95 ± 0.12,0.94 ± 0.18,1 (active)
Nc1ncnc2c1ncn2C1CC(O)C(CO)O1 (centres undefined),0.992 ± 0.08,0.875 ± 0.065,1.12 ± 0.11,1.12 ± 0.039,1.29 ± 0.18,1.35 ± 0.26,1.05 (active)
Cc1ccc(=O)n(-c2ccccc2)c1,0.979 ± 0.079,0.981 ± 0.098,0.968 ± 0.038,0.979 ± 0.077,0.975 ± 0.13,0.976 ± 0.092,1 (active)
O=C(CCC(=O)Nc1ccccc1)NN=Cc1ccc(Cl)cc1,1.01 ± 0.06,0.993 ± 0.062,1 ± 0.08,0.98 ± 0.036,1.48 ± 0.2,1.22 ± 0.13,1 (active)
CCc1c(C)nc(-n2nc(C)cc2NC(=O)CSCc2ccccc2)[nH]c1=O,0.901 ± 0.056,0.603 ± 0.082,0.885 ± 0.038,0.973 ± 0.065,1.22 ± 0.078,1.07 ± 0.099,1.02 (active)
CC/C(=C(\c1ccccc1)c1ccc(OCCN(C)C)cc1)c1ccccc1.O=C(O)CC(O)(CC(=O)O)C(=O)O,0.808 ± 0.064,0.859 ± 0.053,1.09 ± 0.11,0.963 ± 0.048,1.32 ± 0.076,1.38 ± 0.12,1.02 (active)
CSc1nc2cccc(F)c2c(=O)n1C1CC1,1.06 ± 0.078,1.02 ± 0.093,1.18 ± 0.076,1.09 ± 0.051,1.31 ± 0.25,1.52 ± 0.38,0.67 (inactive)
C[C@H](Oc1ccc(S(C)(=O)=O)cc1C(=O)N1CCN(c2ncc(C(F)(F)F)cc2F)CC1)C(F)(F)F,0.902 ± 0.073,0.807 ± 0.11,0.936 ± 0.056,0.821 ± 0.074,1.03 ± 0.038,0.706 ± 0.15,1 (active)
